A short description of assay [1]: qHTS assay to identify small molecule antagonists of the estrogen related receptor (ERR) signaling pathway from Tox21 library - cell viability counter screen (AID 1224834). Note: nearly all actives have a fitted effect of over 30% in size. Summed up:
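ERR reporter cells, 2,000 per well, rested 6 h, then exposed to compound in DMSO for 17.5 hours at 37 C. Viability read as fluorescence after 30 min with CellTiter-Fluor.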
For orientation: qHTS replaces the single test concentration by a dilution series.

Assay [2] is described as follows: qHTS assay to identify small molecule agonists of the constitutive androstane receptor (CAR) signaling pathway - cell viability counter screen (AID 1224836). Note: nearly all actives have a fitted effect of over 45% in size. Summed up: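 Counter screen multiplexed with the CAR reporter readout: HepG2 cells co-transfected with hCAR and the CYP2B6-2.2kb construct receive a 15-concentration compound series and 0.75 uM PK11195 (final), then CellTiter-Fluor fluorescence is read after 23 h.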

Assay [3] in a line: qHTS assay to identify small molecule antagonists of the constitutive androstane receptor (CAR) signaling pathway - cell viability counter screen (AID 1224837). Note: nearly all actives have a fitted effect of over 45% in size. The procedure, abridged: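 HepG2 cells stably carrying hCAR and CYP2B6-2.2kb reporter, stimulated with 50 nM CITCO and compounds at 15 concentrations for 23 h at 37 C. Viability measured by CellTiter-Fluor fluorescence.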

Assay [4] has as its target Nuclear receptor subfamily 1 group I member 3 (Homo sapiens) (UniProt Q14994). The assay is described as follows: qHTS assay to identify small molecule antagonists of the constitutive androstane receptor (CAR) signaling pathway (AID 1224838). Note: nearly all actives have a fitted effect of over 40% in size. Summed up: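 HepG2 cells stably carrying hCAR and a CYP2B6-2.2kb luciferase reporter, seeded 4 hrs before compound (15 concentrations). Stimulated with 50 nM CITCO for 24 hr at 37 C. ONE-Glo luminescence read after 30 min at room temperature.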

Assay [5] shares this target. The assay is described as follows: qHTS assay to identify small molecule agonists of the constitutive androstane receptor (CAR) signaling pathway (AID 1224839). Note: nearly all actives have a fitted effect of over 15% in size. Note: potency is the fitted concentration of half-maximal effect. Summed up:
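A 15-concentration quantitative screen uses HepG2 cells co-transfected stably with human CAR and CYP2B6-2.2kb reporter. Treatment lasts 24 h with 0.75 uM PK11195 final present; ONE-Glo luminescence is the signal.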

Assay [6] is described as follows: qHTS assay to identify small molecule antagonists of the estrogen related receptor signaling pathway with the pleiotropic PPARgamma coactivator (PGC) from Tox21 10K library - cell viability counter screen (AID 1224840; active = well fitted cell-killing curve with a large enough effect in the repeat runs, not every such curve was filed as active; note: nearly all actives have a fitted effect of over 40% in size). The procedure, abridged:
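PGC/ERR cells (2,000/well) plated 6 h, then compound-treated for 17.5 h at 37 C. Viability measured by CellTiter-Fluor fluorescence after 30 min at 37 C, multiplexed with the pathway assay.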

Assay [7] in a line: qHTS assay to identify small molecule antagonists of the estrogen related receptor signaling pathway with the pleiotropic PPARgamma coactivator (PGC) from Tox21 10K library (AID 1224841; call rule not given here; note: actives are mostly falling curves and most rising ones were filed inactive; nearly all actives have a fitted effect of over 50% in size). The procedure, abridged: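 PGC/ERR cell line, 2,000 cells/well, pre-incubated 6 hours at 37 C, then exposed to compounds for 18 hours at 37 C; luciferase read with One-Glo luminescence after 30 min at room temperature.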

A short description of assay [8]: qHTS assay to identify small molecule agonists of the estrogen related receptor signaling pathway with the pleiotropic PPARgamma coactivator (PGC) from Tox21 10K library (AID 1224842). Note: nearly all actives have a fitted effect of over 15% in size. Summed up:
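Luminescence from One-Glo (30 min, room temperature) measured after PGC/ERR cells had 18 h at 37 C with pinned compound (23 nL in DMSO). Cells had been seeded at 2,000 per well and pre-incubated 6 h.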

Assay [9] can be described thus: qHTS assay to identify small molecule agonists of the hypoxia (HIF-1) signaling pathway - cell viability counter screen (AID 1224844; calls by dose curve; note: nearly all actives have a fitted effect of over 50% in size). The procedure, abridged:
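HRE-bla ME-180 cells, 2,000/well in 0.5% dialyzed FBS medium, treated 17 h at 37C with compounds. Viability read in the same wells as the bla reporter, by CellTiter-Glo luminescence after 30 min at room temperature.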

A short description of assay [10]: qHTS assay to identify small molecule agonists of H2AX (AID 1224845; active = well fitted activation curve with a large enough effect in the signal ratio in the repeat runs, not every such curve was filed as active; the % refers to the signal ratio). Summed up:
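Phospho-H2AX Ser139 measured by HTRF (ex 320 nm; em 665 and 620 nm) after 24 hr antibody incubation. Compounds, 15 concentrations, 0.76% DMSO, were applied to CHO-K1 cells for 3hr at 37C before lysis.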

Assay [11] is described as follows: qHTS assay to identify small molecule antagonists of the estrogen related receptor (ERR) signaling pathway from Tox21 library (AID 1224848). Note: nearly all actives have a fitted effect of over 50% in size. Summed up:
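Reading was by luminescence 30 min after ONE-Glo addition. Before that, ERR cells at 2,000 per well had rested 6 h at 37 C/5% CO2 and then received pin-tooled compounds in DMSO for 18 h at 37 C.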

Assay [12] can be described thus: qHTS assay to identify small molecule agonists of the estrogen related receptor (ERR) signaling pathway from Tox21 library (AID 1224849; calls by dose curve; note: nearly all actives have a fitted effect of over 15% in size). Conditions: ERR reporter cell line, ONE-Glo luciferase, 18 h; at 92.4 µM (top of the series) unless noted. The procedure, abridged: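 ERR reporter cells (NTP line) pre-incubated 6 hours at 37 C, then exposed to compounds for 18 hours at 37 C. ONE-Glo luciferase luminescence was read after 30 minutes at room temperature.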

The nature of assay [13]: qHTS RealTime-Glo MT Cell Viability Assay in HepG2 cells - 24 hour (AID 1224867). Note: nearly all actives have a fitted effect of over 50% in size. Summed up: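 Real-time, nonlytic viability: 600 HepG2 cells/well mixed with NanoLuc enzyme plus prosubstrate; 5 h settle, compound (DMSO) added by pintool; luminescence monitored over 40 h at 37 C.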
Assay [14] in a line: A CellTox Green Cytotoxicity Assay to monitor cytotoxicity in HEK293 cells - 0 hour (AID 1224869). Note: nearly all actives have a fitted effect of over 50% in size. The procedure, abridged: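 HEK293 cells, 600/well, were preincubated 5 hours and then exposed to compounds at 37 C for up to 40 hours. A cell-impermeant cyanine dye staining dead-cell DNA was read by fluorescence at 0, 8, 16, 24, 32 and 40 h time points.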
Assay [15] is described as follows: qHTS RealTime-Glo MT Cell Viability Assay in HepG2 cells - 40 hour (AID 1224870). Note: nearly all actives have a fitted effect of over 50% in size. Summed up: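 Real-time viability: cells seeded at 600 per well together with NanoLuc and cell-permeant prosubstrate, compounds added after 5 h incubation. Luminescence tracked at 0, 8, 16, 24, 32 and 40 h of exposure.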
Assay [16] deals with Luciferin 4-monooxygenase (Photinus pyralis) (UniProt P08659). In words: qHTS assay to identify small molecule inhibitors of firefly luciferase (AID 1224835). Note: nearly all actives have a fitted effect of over 25% in size. The procedure, abridged:
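Inhibition of purified Photinus luciferase is measured by luminescence. Substrate levels (D-luciferin, ATP) sit at their KM values. Each compound is tested in a concentration series.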

For assay [17], the target named is Thyrotropin receptor (Homo sapiens) (UniProt P16473). The assay is described as follows: qHTS assay to identify small molecule agonists of the thyroid stimulating hormone receptor (TSHR) signaling pathway (AID 1224843; calls by dose curve; note: nearly all actives have a fitted effect of over 45% in size). Summed up:
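HEK293 cells stably bearing the thyrotropin receptor were plated at 800 cells/well and challenged with compound (30 min, RT). Accumulated cAMP was quantified via cAMP-d2 competing for cryptate-tagged antibody.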

Assay [18] in a line: qHTS assay to identify small molecule agonists of the hypoxia (HIF-1) signaling pathway (AID 1224846; active = well fitted activation curve with a large enough effect in the signal ratio in the repeat runs, not every such curve was filed as active; the % refers to the signal ratio). Summed up:
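HRE-bla ME-180 beta-lactamase reporter cells in medium with 0.5% dialyzed FBS, pre-incubated 5 h then exposed to compounds 17 h at 37C, 5% CO2; reporter induction read with CCF4-AM FRET substrate.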

The nature of assay [19]: qHTS assay to identify small molecule agonists of H2AX - cell viability counter screen (AID 1224847; calls by dose curve; note: top concentration of the series differs between compounds; nearly all actives have a fitted effect of over 30% in size). The procedure, abridged: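 We seed wild-type CHO-K1 cells overnight, treat them for 3 hr at 37C with compounds in 15-concentration series, and quantify remaining viability by CellTiter-Glo luminescence.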
A short description of assay [20]: qHTS RealTime-Glo MT Cell Viability Assay in HEK293 cells - 32 hour (AID 1224868). Summed up: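 Cells + reagent dispensed (600 cells/well, HEK293) → 5 h at 37 C/5% CO2 → 23 nL compound in DMSO pinned → 40 h at 37 C → luminescence read at 0, 8, 16, 24, 32, 40 h.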

Each structure is given as a SMILES string. A number with no mark means an inactive call. Results filed as inconclusive are left out. Calls of active or inactive are those of the source. Unless noted, calls come from the whole dose curve; as a rule, active = well fitted curve in the direction sought with a large enough effect in the repeat runs; inconclusive = weak or mixed curves; inactive = no such curve, though single readings can be large; an effect the other way counts as inactive or inconclusive.
% is set by controls: 0 for no effect and ±100 for the full control effect.

Sequence of Nuclear receptor subfamily 1 group I member 3 (Homo sapiens) (Q14994 whole entry, looked up): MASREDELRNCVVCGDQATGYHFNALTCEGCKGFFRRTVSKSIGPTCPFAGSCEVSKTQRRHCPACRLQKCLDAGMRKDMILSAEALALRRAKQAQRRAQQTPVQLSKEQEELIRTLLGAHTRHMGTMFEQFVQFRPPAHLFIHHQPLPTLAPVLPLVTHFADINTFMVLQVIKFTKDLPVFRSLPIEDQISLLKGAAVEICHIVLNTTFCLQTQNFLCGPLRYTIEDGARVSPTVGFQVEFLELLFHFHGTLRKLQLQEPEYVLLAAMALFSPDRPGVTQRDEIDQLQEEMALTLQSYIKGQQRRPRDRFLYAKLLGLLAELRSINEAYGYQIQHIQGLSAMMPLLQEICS
Sequence of Thyrotropin receptor (Homo sapiens) (P16473 whole entry, looked up): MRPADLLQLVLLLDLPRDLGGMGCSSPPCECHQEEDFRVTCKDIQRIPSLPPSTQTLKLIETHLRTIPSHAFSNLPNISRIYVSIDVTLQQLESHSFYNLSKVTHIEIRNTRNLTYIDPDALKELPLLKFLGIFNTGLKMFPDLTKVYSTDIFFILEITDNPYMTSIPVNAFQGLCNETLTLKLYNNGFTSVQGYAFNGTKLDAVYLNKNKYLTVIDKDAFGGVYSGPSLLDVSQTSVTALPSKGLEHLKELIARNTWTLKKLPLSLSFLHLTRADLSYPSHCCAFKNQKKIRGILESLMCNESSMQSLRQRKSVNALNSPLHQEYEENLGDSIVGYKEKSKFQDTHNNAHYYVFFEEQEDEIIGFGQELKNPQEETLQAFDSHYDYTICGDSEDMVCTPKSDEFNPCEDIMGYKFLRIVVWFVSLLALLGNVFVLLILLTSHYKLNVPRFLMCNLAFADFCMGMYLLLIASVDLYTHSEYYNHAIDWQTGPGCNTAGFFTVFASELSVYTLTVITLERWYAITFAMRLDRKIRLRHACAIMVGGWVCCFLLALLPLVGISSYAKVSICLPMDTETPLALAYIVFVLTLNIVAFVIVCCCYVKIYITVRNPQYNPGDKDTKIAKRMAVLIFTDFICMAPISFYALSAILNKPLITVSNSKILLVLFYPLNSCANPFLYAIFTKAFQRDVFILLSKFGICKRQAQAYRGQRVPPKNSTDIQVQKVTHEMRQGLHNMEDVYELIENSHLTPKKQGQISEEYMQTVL
Sequence of Luciferin 4-monooxygenase (Photinus pyralis) (P08659 whole entry, looked up): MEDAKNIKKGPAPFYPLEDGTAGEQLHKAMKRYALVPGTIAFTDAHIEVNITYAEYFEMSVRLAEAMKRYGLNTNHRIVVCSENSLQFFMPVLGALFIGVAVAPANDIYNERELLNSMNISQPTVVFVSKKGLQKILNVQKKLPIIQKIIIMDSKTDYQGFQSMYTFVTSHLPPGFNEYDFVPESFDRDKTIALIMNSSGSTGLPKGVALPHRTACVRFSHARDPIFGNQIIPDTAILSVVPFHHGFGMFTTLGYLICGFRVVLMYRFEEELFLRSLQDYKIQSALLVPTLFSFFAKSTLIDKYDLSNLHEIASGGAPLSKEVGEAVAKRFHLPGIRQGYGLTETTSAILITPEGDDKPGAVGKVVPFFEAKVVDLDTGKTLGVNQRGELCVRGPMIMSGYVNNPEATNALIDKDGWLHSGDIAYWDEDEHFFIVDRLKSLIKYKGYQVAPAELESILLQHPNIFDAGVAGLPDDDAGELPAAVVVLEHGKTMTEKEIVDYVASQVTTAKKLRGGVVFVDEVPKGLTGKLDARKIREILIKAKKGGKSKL

For the compound `CC(COc1ccc(Oc2ccccc2)cc1)Oc1ccccn1` (centres undefined), the Potency entry in assay [1], in [2], in assay [3], in assay [4], in [6] and in [7] was “inactive” each time. Besides, the Potency result in [9], in assay [10], in assay [11], in assay [13], in [14] and in [15] was “inactive” in each case. In addition, the Potency in [5] was 54.4 µM (active). Further, the outcome in assay [8] was inactive. In [12], the activity change, positive = activation is 0.411%.

Turning to `NC1=NC(=O)C(c2ccccc2)O1` (centres undefined), the Potency entry in [1], in assay [16], in [2], in assay [5], in [6] and in [17] was “inactive” each time. The Potency entry in assay [9], in assay [10], in [19], in assay [13], in assay [20] and in assay [14] was “inactive” each time. For the same compound, the Potency result in assay [15] was “inactive”. For the same compound, the call in assay [18] was inactive.

As to `CCCCCCBr`, the Potency result in assay [1], in assay [2], in assay [3], in assay [4], in assay [5] and in [6] was “inactive” throughout. The Potency entry in assay [17], in assay [9], in assay [10], in [19], in assay [11] and in [13] was “inactive” each time. For the same compound, the Potency entry in assay [20], in [14] and in assay [15] was “inactive” in each case. Besides, the compound was called inactive in [8] and in assay [18]. Further, the activity change, positive = activation in assay [12] was 0.352%.

On to `COP(=S)(OC)Oc1c(Cl)cc(C)cc1Cl`, for which the Potency entry in [1], in [2], in assay [3], in assay [4], in assay [6] and in assay [7] was “inactive” throughout. Besides, the Potency entry in [9], in [10], in assay [19], in assay [13], in [20] and in [14] was “inactive” in each case. In [15], the Potency result is “inactive”. Further, the Potency in assay [5] is 27.3 µM (active). Moreover, the compound was classed as inactive in [8] and in [18]. Besides, in [12], the activity change, positive = activation is 0.872%.

Values taken from PubChem BioAssay (Tox21).
